# In PubChem BioAssay (NCATS):
# Records with an inconclusive call do not appear. Entries that show only a call come without a potency. Calls of active or inactive are those of the source. Calls come from the whole dose curve; as a rule, active = well fitted inhibition curve with a large enough effect; inconclusive = small, poorly fitted or top-dose-only effect; inactive = flat fitted curve, though single readings scatter.
# Test system: CRL-7250
# Test: qHTS assay to identify novel small-molecules to repurpose for Merkel cell carcinoma treatment (AID 1296009); note: nearly all actives have a fitted effect of over 60% in size
# Settings: MCC and control cell lines, CellTiter-Glo viability, 72 h; series mostly up to 92 µM; activity change, negative = cytotoxicity: at the top concentration
# In short: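 72 hr, 37 degree celsius; NPC 8-pt / MIPE 11-pt dose response; compound pinned in DMSO; CellTiter-Glo, 10 min RT, luminescence; normalized to no-cell and DMSO controls.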
# Potency is the fitted concentration of half-maximal effect.
Structure (SMILES),outcome,Potency
CC(=O)OC1CC(=O)C2(C)C3CC4=C(OC(C)CC4=O)OC3(C)CCC2C1(C)C (stereo not drawn),inactive [at 17.4 µM],
Fc1cc(F)c2c(c1)[C@H]1C=CC[C@H]1C(c1cccnc1)N2 (stereo partly drawn),,4.61 µM (active)
Cc1ccc2c(c1)C=Cc1cc(C)ccc1C2c1cn(Cc2ccc(C(=O)Nc3nn[nH]n3)o2)c(=O)[nH]c1=S,inactive,
CC(/C=C/C1(O)C(C)(C)CC(O)CC1(C)O)OC1OC(CO)C(O)C(O)C1O (stereo not drawn),inactive [at 17.4 µM],
CN(C)c1ccccc1CN1CCCN(Cc2ccccc2N(C)C)C1c1ccncc1,inactive,
CN1C(=O)c2ccccc2-n2c(nc3ccccc3c2=O)/C1=C/c1ccccc1,inactive,
CC/C=C\CC1C(=O)C=CC1(CCCCC1CCC(=O)O1)OC(C)=O (stereo not drawn),inactive,
CC12CCC3c4ccc(OC5OC(C(=O)O)C(O)C(O)C5O)cc4CCC3C1CCC2O (stereo not drawn),inactive,
CC1(C)CC[C@]2(C(=O)O)CC[C@]3(C)C(=CCC4[C@@]5(C)C[C@@H](O)[C@H](O)[C@@](C)(CO)C5[C@H](O)C[C@]43C)[C@@H]2C1 (stereo partly drawn),inactive [at 17.4 µM],
CC1=CC(=O)C(=C(C)C)CC2C(C)(O)CCC12O (stereo not drawn),inactive,
O=S(=O)(c1ccccc1)N(CC(F)(F)F)c1ccc(C(O)(C(F)(F)F)C(F)(F)F)cc1,inactive,
CC(C)=C1CC2C(CCC2(C)O)C(C)(O)CC1=O (stereo not drawn),inactive,
C/C=C(\C)C(=O)O[C@H]1[C@@H](O[C@]2(COC(=O)CC(C)C)O[C@H](COC(=O)C(C)C)[C@@H](OC(C)=O)[C@@H]2O)O[C@H](COC(C)=O)[C@@H](O)[C@@H]1O,inactive [at 17.4 µM],
